# Compound activity from PubChem BioAssay.
# Cruzain Triton: inhibitors of Trypanosoma cruzi cruzain with detergent; P25779; purified cruzain, Z-FR-AMC fluorescence, 0.01% Triton; Potency, µM, most hits filed as inhibitors; 0.43% of 200,000 active; note: nearly all actives have a fitted effect of over 40% in size
# Target sequence (P25779 123-467 limits assumed): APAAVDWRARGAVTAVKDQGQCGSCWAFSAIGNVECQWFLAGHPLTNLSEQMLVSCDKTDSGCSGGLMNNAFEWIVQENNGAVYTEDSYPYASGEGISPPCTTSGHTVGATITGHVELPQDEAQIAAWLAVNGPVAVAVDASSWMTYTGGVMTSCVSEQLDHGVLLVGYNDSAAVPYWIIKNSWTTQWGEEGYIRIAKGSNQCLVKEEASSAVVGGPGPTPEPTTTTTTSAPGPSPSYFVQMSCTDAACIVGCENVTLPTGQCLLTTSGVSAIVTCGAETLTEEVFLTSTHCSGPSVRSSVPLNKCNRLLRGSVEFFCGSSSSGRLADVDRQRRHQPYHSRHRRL
#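 In this qHTS format, compounds are incubated with 1.5 nM cruzain for 15 min at room temperature before 2 uM Z-FR-AMC is added. Release of AMC is followed at 360/450 nm, and progress is taken as the 60 s fluorescence difference.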
# Cruzain noTriton: cruzain (T. cruzi) inhibition without detergent | purified cruzain, Z-FR-AMC fluorescence, no detergent | Potency, µM, most hits filed as inhibitors | 2.3% of 200,000 active | AID 1476; note: nearly all actives have a fitted effect of over 40% in size
#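 Purified cruzain at 1.5 nM, pre-incubated 15 min with compound at room temperature in 100 mM sodium acetate pH 5.5, 5 mM DTT, 0.00005% Triton X-100. Reaction started with 2 uM Z-FR-AMC; AMC fluorescence increase over 60 s gives rate.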
# A number is an active result; i = inactive; ? = inconclusive. The list is not random: actives were taken first. Their share in the collection is about 2.5%. Calls come from the whole dose curve; as a rule, active = well fitted curve in the direction sought with a large enough effect; inconclusive = small, poorly fitted or top-dose-only effect, or another doubt; inactive = no such curve, though single readings can be large; an effect the other way counts as inactive or inconclusive.
SMILES,Cruzain Triton,Cruzain noTriton
COc1ccc(CCn2c(N)c(S(=O)(=O)c3cccs3)c3nc4ccccc4nc32)cc1OC,i,i
Cc1ccc2[nH]c(=O)c(CN(Cc3ccccc3)Cc3nnnn3C3CCCC3)cc2c1,i,i
Fc1ccc2c(Cl)c(-c3nnc(-c4cccs4)o3)sc2c1,i,10µM
N[C@@H](Cc1c[nH]c2ccc([N+](=O)[O-])cc12)C(=O)O,i,i
Cc1sc(NC(=O)CN2CCOCC2)nc1-c1ccc2c(c1)CCN2S(=O)(=O)c1ccccc1,i,?
COCCn1c(-c2cc(OC)c(OC)c(OC)c2)nc2nc3ccccc3nc21,i,i
Cc1ccc(NC(=O)CCNS(=O)(=O)c2ccc3c(c2)CCN3C(=O)C2CC2)c(Cl)c1,i,i
CO[C@@H]([CH2][Hg])CN1C(=O)c2ccccc2S1(=O)=O.Cn1c(=O)c2nc[nH]c2n(C)c1=O,i,i
COc1ccc(/C=N/NC(=O)c2nc(Cl)c(Cl)c(N)c2Cl)cc1COc1ccccc1F,i,i
CCOc1ccc(CNC(=O)CCCn2c(=O)c3cccn3c3ccc(F)cc32)cc1,i,i
CCOc1ccc(CCNC(=O)c2ccc3c(c2)c(C)c(C)n3Cc2ccccc2)cc1OCC,i,?
O=C(c1ccccc1)c1nn(-c2ccccc2)c2nnc(Cc3ccccc3)c(=O)n12,i,25.1µM
CCOc1ccc(NC(=O)Cc2ccc(NC(=O)N3CCCCc4ccccc43)cc2)cc1,i,i
COc1ccccc1C(=O)Oc1c(Sc2ccccc2)c(C)nn1C(C)(C)C,i,i
COc1ccc(-c2cc(-c3ccccc3)c(C#N)c(SCC(=O)Nc3ncc(C)s3)n2)cc1,i,?
COc1cc2c(cc1NC(=O)c1ccc(C)c([N+](=O)[O-])c1)oc1ccccc12,i,25.1µM
COc1ccc(S(=O)(=O)Nc2ccccc2C(=O)NCc2ccco2)cc1Br,?,25µM
Cn1c(SCC(=O)Nc2cccc(Br)c2)nnc1-c1cc2ccccc2o1,i,13µM
CCOc1ccc(Br)cc1S(=O)(=O)Nc1ccc(NC(=O)c2ccccc2C)cc1,i,?
Cc1ccc(CN2C(=O)C3(c4ccccc42)N(c2cccc(C(F)(F)F)c2)C(=O)CS3(=O)=O)cc1 (stereo unspecified),i,13µM
CCOC(=O)Cn1c(=O)c2c(nc(N3CCOCC3)n2Cc2ccccc2)n(C)c1=O,i,i
CCn1c(C)c(/C=N/Nc2nc3ccccc3s2)c2ccccc21,i,12.6µM
CCN(CC)c1ccc(NS(=O)(=O)c2ccc3c(c2)CCCN3C(C)=O)c(C)c1,i,i
N#C/C(=C\c1cc([N+](=O)[O-])c(N2CCCCC2)cc1N1CCCCC1)c1nn(-c2ccccc2)c(N)c1C#N,i,7.9µM
COc1c(C)cc(Br)cc1C(=O)Nc1ccc(C)cc1[N+](=O)[O-],i,25.1µM
SMILES,Cruzain Triton,Cruzain noTriton
O=C(COC(=O)c1ccc(Sc2ccccc2)c([N+](=O)[O-])c1)NC1CCCc2ccccc21 (stereo unspecified),i,13µM
COc1ccc(-c2csc(N3C(=O)C4C5c6ccccc6C(c6ccccc65)C4C3=O)n2)cc1 (stereo unspecified),i,16µM
COc1cccc(NC(=O)Cn2c(=O)n(CCC(=O)NCCc3ccc(Cl)cc3)c(=O)c3ccccc32)c1,i,i
O=C(O)CCC(=O)Nc1cccc(C(=O)Nc2cccc(Cl)c2)c1,i,i
C(=N\Nc1nc2ccccc2s1)/c1cccs1,i,i
O=C(Nc1c(C(=O)N2CCN(c3ccccc3F)CC2)oc2ccccc12)c1ccccc1F,i,20µM
O=C(Cc1ccccc1)Nc1ccc(NC(=O)c2cccc(Cl)c2)cc1,i,25.1µM
Cc1ccc(C)c(CN2C(=O)CSc3ccc(C(=O)NCc4ccc(F)cc4)cc32)c1,i,i
CCOc1ccc(NC(=O)CSC2=Nc3ccccc3C3=NC(CC(=O)NCc4ccccc4OC)C(=O)N23)cc1 (stereo unspecified),i,i
O=C(CN1C(=O)/C(=C\C=C\c2ccccc2)SC1=S)Nc1ccc(F)cc1,i,6.31µM
COCCCNC(=O)Cn1c(=O)n(-c2cccc(C)c2)c(=O)c2c1c1cc(C)ccc1n2C,i,i
CCOC(=O)c1sc(NC(=O)CSc2nc3c(c(-c4ccc(OC)cc4)c2C#N)CCCC3)c(C#N)c1C,i,3.2µM
Cc1ccc(NC(=O)c2cc(S(=O)(=O)NC3CCCCC3)ccc2F)cc1Cl,i,i
Cc1oc(/N=C/c2ccccc2O)c(C#N)c1C,i,i
CC(=O)c1ccc(NC(=O)C2CCN(S(=O)(=O)c3ccc4c(c3)CCCN4C(=O)C3CCC3)CC2)cc1,i,i
O=C(O)COCC(=O)Nc1ccc2c(c1)CCC2,i,i
COc1ccc(C)cc1NC(=O)C(OC(=O)CNC(=O)c1ccc(Br)cc1)c1ccccc1 (stereo unspecified),7.9µM,10µM
O=C1C(=Cc2ccco2)C(=O)c2ccccc21,i,i
COc1cccc(NC(=O)N(Cc2c[nH]c3ccccc23)C2CCCCCC2)c1,i,i
Cc1ccc(S(=O)(=O)NCC(=O)OC2CCOC2=O)cc1 (stereo unspecified),i,i
CSc1ccc(CCNC(=O)NCc2noc3ccccc23)cc1,i,i
CCc1ccccc1Nc1nn2c(=O)c3ccc(C(=O)NC4CCC(C)CC4)cc3nc2s1 (stereo unspecified),i,i
CC1CCC(NC(=O)CCc2cn(Cc3ccc(F)cc3)c3ccccc23)CC1 (stereo unspecified),i,i
Cc1cccc(N2CCN(C(=O)Cn3c(C)c4cnn(-c5ccccc5)c(=O)c4c3C)CC2)c1C,i,i
COc1ccccc1OCC(=O)NCCc1nc2ccccc2[nH]1,16µM,13µM
SMILES,Cruzain Triton,Cruzain noTriton
CCc1ccccc1NC(=O)c1sc(-n2nc(C)c(Cc3ccc4c(c3)OCO4)c2C)nc1C,i,i
CCc1nc2ccc(C(=O)NCCc3ccc(OC)c(OC)c3)cc2nc1CC,i,i
Nc1ccc(N(S(=O)(=O)c2ccccc2)S(=O)(=O)c2ccccc2)c(Cl)c1,i,i
COc1cc(OC)c(OC)cc1CN1CCc2nc(N3CCN(c4ccccc4F)CC3)ncc2C1,i,i
COc1ccc(NC(=O)c2c(NCc3cccs3)sc3c2CCCCC3)cc1,i,i
Cc1cc(C)n(/N=C/c2cccc([N+](=O)[O-])c2)c(=O)c1,i,i
COc1ccccc1CNC(=O)Cn1c(=O)nc(-c2ccccc2F)c2cc(Cl)ccc21,i,i
COC(=O)c1ccc(OCC2c3cc(OC)c(OC)cc3CCN2C(=O)c2cccc(C)c2)cc1 (stereo unspecified),i,?
COC(=O)c1ccc(-c2csc(NC(=O)c3ccc(S(=O)(=O)N4CCc5ccccc5C4)cc3)n2)cc1,i,6.31µM
CSc1nc(C)cc(Nc2ccc(O)c(CN3CCCCC3)c2)n1,i,i
COc1cc(C(=O)Nc2nnc(S(=O)(=O)N(C)c3ccccc3)s2)cc(OC)c1OC,i,i
